The values below come from PubChem BioAssay (NCI).

The structures appear in SMILES notation. This is part of a sample that, as a whole, favours compounds with a hit. Of some 83,000 tested, about 20% had one in any assay.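 Assay: single dose, 48 h. Readout: percent growth (0 = no net growth; negative = cell death). Active: <10.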 Values without a mark were called inactive. Active and inactive are the calls of the source.

This test deals with T-47D breast. As to the kind of experiment: NCI-60 one-dose screen, 48 h (100 = growth as untreated, 0 = no growth, -100 = all killed). Particulars: 10 µM unless noted. As to the method: Growth inhibition of the T-47D human tumor cell line is measured as a screen for anti-cancer activity. Cells are grown in 96 well plates and exposed to the test compound for 48 hours. Compounds are tested at a single concentration, which is 10^-5 M for most compounds. The reported endpoint is percent growth (GI% or GIPRCNT), where numbers from 0 - 100% represent growth inhibition, and numbers from -100% - 0 represent cell death. For example, a value of 40 represents 60% growth inhibition. A value of 0 means no net growth occurred over the course of the experiment. A value of -40 indicates 40% of cells at the beginning of the experiment died by the end of the experiment. A value of -100 means all cells are dead at the end of the experiment.
NCI-60 Human Tumor Cell Lines Screen was performed using the standard one-dose NCI protocol, which is described in more detail at https://dtp.cancer.gov/discovery_development/nci-60/default.htm.
Compounds with GIPRCNT values below 10 were considered active. Activity score was based on GIPRCNT using the following formula: […]
Score is 0 for GIPRCNT values of 100 or above, 50 for GIPRCNT values of 0, and 100 for GIPRCNT values of -100.
For the compound `COc1ccc(/C=C/C(=O)c2cc(S(N)(=O)=O)c(OC)cc2OC)cc1`, the growth is 50.3%.

In the case of `CC1(C)[C@@H](O)CC[C@]2(C)[C@H]3CC[C@@H]4[C@H]5[C@H](C(=O)/C=C\c6ccncc6)CC[C@]5(O)CC[C@@]4(C)[C@]3(C)CC[C@@H]12`, the growth is 68.7%.

Turning to `CCOc1cccc(-c2nc3sccn3c2-c2ccnc(S(C)(=O)=O)n2)c1`, the growth was 65.8%.

As for `NC(N)=Nc1ccc(Oc2cccc(NC(N)=Nc3ccc(Br)c(C(F)(F)F)c3)c2)cc1`, the growth was 55.5%.

For the compound `O=C(Nc1cccc(Cl)c1)Nc1nc2ccc([N+](=O)[O-])cc2o1`, the growth was -10.9% (active).

For the compound `O=C1[C@H]2Cc3c([nH]c4ccccc34)[C@@H](c3ccc(Cl)cc3)N2C(=O)CN1C1CCN(Cc2ccccc2)CC1`, the growth was 55.9%.

Regarding `COc1ccc(Oc2ccc(/C=N/NC(=O)CSc3nc4ccccc4c(=O)n3-c3ccc(Cl)cc3)cc2)cc1`, the growth is 37.8%.

Turning to `CCO/C=N/C1=C(C#N)C(c2ccc(Cl)cc2)c2sc3c(CC)cccc3c2O1` (stereo not given), the growth was 26.9%.

Consider `Cc1cc(C)n(C(=O)c2sc(=S)n(-c3ccccc3)c2N=Nc2c(N)n[nH]c2N)n1`, for which the growth is 117%.

As for `N#Cc1cnc2ccc(-c3cnc4[nH]ncc4c3)cc2c1N1CCc2cc(F)c(Cl)cc21`, the growth is -2.57% (active).

For `CC1=N[C@@H]2CN(C(=O)OC(C)(C)C)C[C@@H]2n2c1cc1ccccc1c2=O`, the growth was 98.8%.

On to `O=S(=O)(NCCCNc1nccc(-n2cnc3ccccc32)n1)c1ccc(C(F)(F)F)cc1`, for which the growth was 44.7%.

With `CNC(=O)c1cc(N2CCc3cc(NC(=O)Nc4ccc(Cl)c(C(F)(F)F)c4)ccc32)ccn1`, the growth was 49.2%.

As for `NC(N)=Nc1ccc(Oc2cccc(Nc3ccc(Br)c(C(F)(F)F)c3)c2)cn1`, the growth was 12.9%.

In the case of `N#Cc1c(-c2cccs2)cc(-c2cnccn2)nc1SCC(=O)c1ccc(F)cc1`, the growth was 106%.

In the case of `Nc1nc(Nc2ccccc2SSc2ccccc2Nc2nc(N)nc(-c3ccccc3)n2)nc(-c2ccccc2)n1`, the growth is 74.7%.

In the case of `CCCCCc1ccc(S(=O)(=O)Nc2cccc(-c3csc(NC(=O)CCCCCN4CCN(CCO)CC4)n3)c2)cc1`, the growth is 73.5%.

As for `O=C1CCCC2=C1C(c1c[nH]c3ccc(Br)cc13)Cc1cc(Br)ccc1N2` (stereo not given), the growth was 20.7%.

Take `Nc1nc(N)c2c(n1)NC(c1ccc(Cl)cc1)CC(c1ccc(Nc3nc(NCCO)nc(N4CCOCC4)n3)cc1)=N2` (stereo not given): the growth is 74.8%.

On to `CCCCCCCn1cc2c(N[C@H](C)c3ccccc3)ncnc2n1`, for which the growth was 99.7%.

Turning to `COCCNc1ccc2ncc(C#Cc3cncc(C(=O)Nc4ccc(CN5CCN(C)CC5)c(C(F)(F)F)c4)c3)n2n1`, the growth is -7.3% (active).

As to `O=C(CSc1nc2ccccc2c(=O)n1-c1ccccc1)Nc1ccc(-c2nc3ccc([N+](=O)[O-])cc3[nH]2)cc1`, the growth is 89.1%.

Consider `Cc1ccc2c(c1)Oc1nc(N)c(C#N)c(N)c1C2Sc1ccc(F)cc1` (stereo not given), for which the growth was -47.1% (active).

In the case of `CS(=O)(=O)Nc1cc(-c2ccc3ncc(C#N)c(NCc4ccccc4O)c3c2)cnc1Cl`, the growth is 13%.

`CCOc1ccc(C(=O)Nc2ncc(Cc3ccc(F)cc3)s2)cc1`: the growth is 34.1%.

In the case of `ClC(Cl)c1nc(-c2ccco2)n2nc(-c3ccccc3)cc2n1`, the growth was 32.8%.

For `CC(C)(C)n1cc(-c2ccnc(NCCCNS(=O)(=O)c3cccc(F)c3)n2)c(-c2ccc(Cl)c(O)c2)n1`, the growth was 75.1%.

For `CC(=O)Nc1cccc(Nc2nc(N[C@H](C)c3ccccc3)c3ccccc3n2)c1`, the growth was 78.8%.

Take `O=S(=O)(NCCNc1nccc(-n2cnc3ccccc32)n1)c1ccc(Br)cc1`: the growth is 59.1%.

As for `N#Cc1cccc(/C(N)=N/C(N)=N/c2nc3ccccc3s2)c1`, the growth is 34.1%.

Turning to `COc1cc(OC)cc(C(=O)Nc2cccc(C#Cc3cccc4[nH]nc(N)c34)c2)c1`, the growth is 31.2%.

Consider `C=C(C)[C@@H]1CC[C@]2(COP(=O)(OCC)OCC)CC[C@]3(C)[C@H](CC[C@@H]4[C@@]5(C)CCCNC(C)(C)[C@@H]5CC[C@]43C)[C@@H]12`, for which the growth is 59.1%.

For `Nc1ncc(-c2ccc3ncnc(N4CCc5cc(F)c(Cl)cc54)c3c2)cn1`, the growth was 13.5%.

Consider `Cc1noc(C)c1CSc1nc2ccccc2n1-c1ccccc1`, for which the growth was 93.8%.

With `Cc1ccc(N2C(=O)/C(=C/C=C/c3ccco3)SC2=S)cc1`, the growth is 71.6%.

On to `COc1cccc(N2CCN(c3ncnc4c3[nH]c3ccc(F)cc34)C[C@H]2C)c1`, for which the growth is 14.6%.

In the case of `Cc1ccc(CSc2nc(-c3ccc(Cl)cc3)c(C#N)c(N3CCOCC3)n2)cc1`, the growth was 79%.

`COc1cc(Cn2cc3c(c2)-c2onc(CN4CCCC4)c2CC3)cc(OC)c1OC`: the growth is 76.1%.

As for `COC(=O)c1[nH]nc2c1C1(C(=O)c3cccc4cccc1c34)C(C#N)=C(N)O2` (stereo not given), the growth is 104%.

Consider `CN(C)CCNC(=O)c1ccc(-c2nc3ccc4[nH]ncc4c3c3c2COCC3)cc1`, for which the growth was -7.62% (active).
